Test results from PubChem BioAssay AID1159580 (chemical genetic matrix, 2015).
Screen size: about 5,500 compounds; about 2,000 (36%) were called active. Inconclusive results (about 18%) are left out. Cut-off read from the data, not from the text of the source: active = normalized growth mostly below about 0.91 (no sharp cut-off); inconclusive = no clear call, values can overlap the other calls; inactive = mostly above about 0.92. Some of the results follow.

Test: chemical genetic growth profiling, strain panel (AID 1159580);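 note: tested at 20 µM; growth read once vehicle control cultures reached saturation at 30 °C; 1 = growth at the plate median or of vehicle wells; lower values mean less growth of the strain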
Conditions: S. cerevisiae deletion strains, growth OD

Measured: normalized growth

CC1CC2C3CC(F)C4=CC(=O)C=CC4(C)C3(F)C(O)CC2(C)C1(O)C(=O)CO (centres undefined)
inactive: locus YAL013W, strain DEP1, hits give low values 1.03 | locus YAL021C, strain ccr4, hits give low values 0.997 | locus YAL026C, strain drs2, hits give low values 1 | locus YAL030W, strain snc1, hits give low values 1 | locus YBL061C, strain skt5, hits give low values 0.996 | locus YBR009C, strain hhf1, hits give low values 0.997 | locus YBR021W, strain FUR4, hits give low values 1.03 | locus YBR023C, strain chs3, hits give low values 0.988 | locus YBR171W, strain sec66, hits give low values 0.997 | locus YBR229C, strain ROT2, hits give low values 1.01 | locus YBR231C, strain swc5, hits give low values 0.992 | locus YBR279W, strain paf1, hits give low values 0.989 | locus YCL011C, strain gbp2, hits give low values 0.992 | locus YCL016C, strain dcc1, hits give low values 0.98 | locus YCL029C, strain bik1, hits give low values 1.03 | locus YCL061C, strain MRC1, hits give low values 0.999 | locus YCL069W, strain vba3, hits give low values 1.01 | locus YCR088W, strain abp1, hits give low values 1 | locus YDL005C, strain med2, hits give low values 0.993 | locus YDL035C, strain GPR1, hits give low values 1.05 | locus YDL040C, strain nat1, hits give low values 0.997 | locus YDL074C, strain BRE1, hits give low values 1.09 | locus YDL101C, strain DUN1, hits give low values 1.02 | locus YDL134C, strain PPH21, hits give low values 1.01 | locus YDL185W, strain tfp1, hits give low values 1.03 | locus YDL192W, strain arf1, hits give low values 1.03 | locus YDR001C, strain nth1, hits give low values 1.01 | locus YDR069C, strain doa4, hits give low values 1.01 | locus YDR101C, strain arx1, hits give low values 1.02 | locus YDR137W, strain rgp1, hits give low values 0.995 | locus YDR150W, strain NUM1, hits give low values 1.03 | locus YDR159W, strain sac3, hits give low values 1.01 | locus YDR162C, strain NBP2, hits give low values 1.02 | locus YDR195W, strain ref2 0.968 | locus YDR297W, strain sur2, hits give low values 0.99 | locus YDR318W, strain mcm21, hits give low values 1.05 | locus YDR334W, strain swr1, hits give low values 0.994 | locus YDR335W, strain msn5, hits give low values 1 | locus YDR388W, hits give low values 1.01 | locus YDR392W, strain spt3, hits give low values 0.995 | locus YDR502C, strain sam2, hits give low values 1.02 | locus YEL003W, strain gim4, hits give low values 1.01 | locus YEL037C, strain rad23, hits give low values 1 | locus YEL061C, strain CIN8 (second series), hits give low values 1.01 | locus YEL061C, strain CIN8, hits give low values 1.01 | locus YER015W, strain faa2, hits give low values 1 | locus YER016W, strain bim1, hits give low values 0.995 | locus YER110C, hits give low values 1.03 | locus YER111C, strain swi4, hits give low values 1 | locus YER155C, strain BEM2 (second series), hits give low values 1.03 | locus YER155C, strain BEM2, hits give low values 0.999 | locus YER167W, strain BCK2, hits give low values 1.05 | locus YFR010W, strain ubp6, hits give low values 1.01 | locus YGL078C, strain dbp3, hits give low values 1.02 | locus YGL086W, strain mad1, hits give low values 1.04 | locus YGL167C, strain pmr1, hits give low values 0.991 | locus YGL173C, strain kem1, hits give low values 1.01 | locus YGL227W, strain vid30, hits give low values 0.998 | locus YGL240W, strain doc1, hits give low values 1 | locus YGL248W, strain PDE1, hits give low values 1.01 | locus YGL253W, strain hxk2, hits give low values 0.983 | locus YGR078C, strain PAC10, hits give low values 1.04 | locus YGR135W, strain pre9, hits give low values 1.03 | locus YGR229C, strain SMI1, hits give low values 1.02 | locus YGR252W, strain gcn5, hits give low values 1.06 | locus YHR013C, strain ard1, hits give low values 0.985 | locus YHR027C, strain rpn1, hits give low values 1.01 | locus YHR030C, strain SLT2, hits give low values 1.02 | locus YHR079C, strain IRE1 (second series), hits give low values 1.02 | locus YHR094C, strain hxt1, hits give low values 1.02 | locus YHR129C, strain ARP1, hits give low values 1.01 | locus YHR142W, strain chs7, hits give low values 0.995 | locus YHR200W, strain rpn10, hits give low values 1.03 | locus YIL066C, strain RNR3, hits give low values 1.04 | locus YIL073C, strain SPO22, hits give low values 1.1 | locus YIL125W, strain kgd1, hits give low values 1.02 | locus YIR030C, strain dcg1, hits give low values 1.02 | locus YJL092W, strain hpr5, hits give low values 1 | locus YJL095W, strain BCK1 (second series), hits give low values 0.997 | locus YJL095W, strain BCK1, hits give low values 1.02 | locus YJL115W, strain asf1, hits give low values 1.01 | locus YJL129C, strain trk1, hits give low values 0.997 | locus YJL134W, strain LCB3, hits give low values 1.02 | locus YJL154C, strain vps35, hits give low values 1.01 | locus YJL164C, strain tpk1, hits give low values 1.01 | locus YJL166W, strain qcr8, hits give low values 0.993 | locus YJL168C, strain set2, hits give low values 1.02 | locus YJL187C, strain SWE1 (second series), hits give low values 1.02 | locus YJL187C, strain SWE1, hits give low values 0.986
